# PubChem BioAssay AID624114 (Johns Hopkins Ion Channel Center, 2012)
# About 15 (0.4%) of roughly 4,000 compounds were called active.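 How the source made its calls: active means calcium fluorescence ratio, averaged over duplicates, at least 3 SD of the buffer-well ratio, meaning a nonspecific response in receptor-free cells; inactive means the rest.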 A selection follows.
# Test: nonspecific Ca2+ flux in HEK293 lacking MrgX1 – cell-based, Fluo-4 calcium flux, duplicate, counter-screen for MrgX1 allosteric activator project, primary screen (AID 624114)
# Conditions: parental HEK293 calcium flux, Fluo-4 fluorescence ratio; at 10 µM
row,SMILES,outcome
1,Cc1ccnc(NC(=O)C(C)N2C(=O)c3ccccc3C2=O)c1 (stereo unspecified),inactive
2,CCC(C)c1ccccc1N1CC(C(=O)N2CCN(S(=O)(=O)c3ccc(F)cc3)CC2)CC1=O (stereo unspecified),inactive
3,Cc1ccc(Nc2nc(-c3ccc(O)cc3O)cs2)nc1,inactive
4,CCC(C)Sc1nc(C)nc2c1c(=O)n(C)c(=O)n2C (stereo unspecified),inactive
5,Cc1ccnc(-n2sc3ccccc3c2=O)n1,inactive
6,CCOC(=O)C1=C(O)CSC1=Nc1cccc(Cl)c1,inactive
7,COCc1nnc(NC(=O)c2ccc3c(c2)OCO3)s1,inactive
8,CC1(C(=O)O)CCC(C(=O)Nc2ccc(Cl)c(Cl)c2)C1(C)C (stereo unspecified),inactive
9,CC(C)CNc1ncnc2c1cnn2Cc1ccc(Cl)cc1,inactive
10,CCc1ccc(N(CC(=O)Nc2sc3c(c2C(=O)OC)CCCC3)S(C)(=O)=O)cc1,inactive
11,OCCn1c(-c2ccccc2)csc1=Nc1ccccc1,inactive
12,CCOc1ccc(NC(=O)CCNC(=O)c2ccc(Br)cc2)cc1,inactive
13,Cc1ccc(C(C(=O)NC2CCCCC2)N(C(=O)c2csnn2)C2CC2)o1 (stereo unspecified),inactive
14,COc1ccc(-c2cc(C(F)(F)F)nc(S(C)(=O)=O)n2)cc1OC,inactive
15,O=C(C1CCN(S(=O)(=O)c2cnc[nH]2)CC1)N1CCN(Cc2ccc3c(c2)OCO3)CC1,inactive
16,O=C(Nc1cccc(Cl)c1)c1cncn1-c1ccc(F)cc1,inactive

row,SMILES,outcome
1,Cc1nonc1C1CCCN1Cc1nc(-c2ccc(F)cc2F)oc1C (stereo unspecified),inactive
2,Cc1ccc2c(C)c(C(=O)N(C)CCC3CCCCO3)oc2c1C (stereo unspecified),inactive
3,O=C(CN1CCN(c2ccc(Cl)cc2)CC1)N1CCCC1,inactive
4,COc1cc2c(cc1O)C(SC)=NC(C)(C)C2,inactive
5,FC(F)Oc1ccc(NC(=S)NCc2ccco2)cc1Cl,inactive
6,COc1ccc(Nc2nnc(C)c3ccccc23)cc1,inactive
7,Cc1c(C)c2c(OCC(=O)N[C@@H](C(=O)O)c3ccccc3)cc3c(c2oc1=O)CCC(C)(C)O3,inactive
8,CCSc1nsc(NC(=O)Nc2cccc(C(C)=O)c2)n1,inactive
9,Cc1c(C(=O)N2CCN(c3ccc(F)cc3)CC2)oc2c1C(=O)CCC2,inactive
10,O=C(c1cccc(S(=O)(=O)Nc2ccccc2Cl)c1)N1CCN(C(=O)c2ccco2)CC1,inactive
11,O=C(Cn1c(-c2cncs2)nc2ccccc21)NC1CCCC1,inactive
12,CC1(C)CC2CC(C)(CN2c2ncnc3ccc(Br)cc23)C1 (stereo unspecified),inactive
13,CCOC(=O)c1c(NC(=O)CSc2cn(CC)c3ccccc23)sc2c1CCC2,inactive
14,O=C(O)CSC(NC(=O)c1cccnc1)(C(F)(F)F)C(F)(F)F,inactive
15,CCOC(=O)N1CCN(C(=O)COCc2cc(-c3ccc4c(c3)OCO4)on2)CC1,inactive
